Consider 101 compounds from PubChem BioAssay AID1851 (National Center for Advancing Translational Sciences (NCATS), 2009).

SMILES strings stand for the structures. The whole screen tested about 16,000 compounds, of which about 4,000 (25%) were called active. About 26% were inconclusive and are not listed. These entries were drawn from the full list. Unmarked numbers belong to inactive results. Calls follow the shape of the dose curve; as a rule, active = well fitted curve in the direction sought with a large enough effect; inconclusive = small, poorly fitted or top-dose-only effect, or effect the other way; inactive = no such curve, though single readings can be large or run the other way.

As usually defined, the AC50 is the concentration at which the activity in the assay is half-maximal.
% is scaled to controls: 0 for no effect and ±100 for the full control effect.

The target of the assay is Cytochrome P450 2C9 (Homo sapiens) (UniProt P11712). The assay is described as follows: Cytochrome panel assay with activity outcomes. The conditions noted are these: recombinant CYP, pro-luciferin dealkylation, luminescence, p450-cyp2c9; series mostly up to 57.1 µM.
Chain of Cytochrome P450 2C9 (Homo sapiens) (P11712 whole entry, looked up): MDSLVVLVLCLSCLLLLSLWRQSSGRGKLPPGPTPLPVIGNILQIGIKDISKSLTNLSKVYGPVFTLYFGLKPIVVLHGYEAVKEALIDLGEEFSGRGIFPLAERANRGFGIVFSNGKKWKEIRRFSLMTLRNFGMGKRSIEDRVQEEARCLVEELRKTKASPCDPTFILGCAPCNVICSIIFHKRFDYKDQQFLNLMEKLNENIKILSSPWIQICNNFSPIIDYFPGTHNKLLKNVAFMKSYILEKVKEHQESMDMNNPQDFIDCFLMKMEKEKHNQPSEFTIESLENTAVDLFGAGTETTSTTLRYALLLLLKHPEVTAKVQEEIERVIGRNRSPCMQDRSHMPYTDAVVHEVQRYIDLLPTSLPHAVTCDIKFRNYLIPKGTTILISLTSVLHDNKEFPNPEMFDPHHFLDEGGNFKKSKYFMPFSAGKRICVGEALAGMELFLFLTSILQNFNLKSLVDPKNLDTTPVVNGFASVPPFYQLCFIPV
For `CCOC(=O)N/N=C/c1ccc(F)cc1`, the AC50 entry is “inactive”.
Still for that read-out and setting: as for `CO/N=C(\C(=O)N[C@@H]1C(=O)N2C(C(=O)[O-])=C(C[N+]3(C)CCCC3)CS[C@@H]12)c1csc(N)n1`, the entry is “inactive”; as for `CCCCN(CC)S(=O)(=O)c1ccc(C(=O)Nc2nnc(CSC)o2)cc1`, 0.891 µM (active); as for `COc1ccc2cc3cc(C(=O)NCc4ccccn4)oc3nc2c1`, “inactive”.
Same read-out and setting: to `CC[C@@H]1OC(=O)[C@H](C)[C@H](O[C@@H]2C[C@](C)(OC)[C@H](O)[C@H](C)O2)[C@H](C)[C@H](O[C@@H]2O[C@@H](C)C[C@@H](N(C)C)[C@@H]2O)[C@](C)(O)C[C@H](C)C(=NOCOCCOC)[C@H](C)[C@H](O)[C@]1(C)O` belongs “inactive”.
With `NC(N)=NC[C@@H]1CCCCCCN1`, the activity, negative = inhibition was 3.41% [at 11.4 µM].
With `Cc1ccc(CNC(=O)CCc2c(C)nc3ncnn3c2C)cc1`, the AC50 result is “inactive”.
Turning to `Cn1c(=O)cc(OCCCC(=O)Nc2cccnc2)c2ccccc21`, the AC50 result was “inactive”.
`CC(C)(C)N1C(=O)[C@H]2[C@H]3[C@H](O)[C@H](O)C/C(=N/NC(=O)OCc4ccccc4)[C@@H]3CC[C@@H]2C1=O`: the activity, negative = inhibition is 29.2% [at 11.4 µM].
Take `Cc1cccc(NC(=O)CCS(=O)(=O)c2cccc3nsnc23)c1C`: the AC50 is 15.8 µM (active).
Consider `O=c1oc2ccccc2cc1-c1csc(NN=C2CCCCC2)n1`, for which the concentration at half-maximal activity (AC50) was 3.55 µM (active).
In the case of `NC(N)=NC(N)=Nc1ccccc1` (tested in a mixture with another compound), the activity, negative = inhibition was -12.4% [at 11.4 µM].
`COc1cccc(NC(=S)N(CCc2nc3cc(C)c(C)cc3[nH]2)Cc2cccnc2)c1`: the AC50 is 5.01 µM (active).
The same measure, in the same setting: as for `OCCN1CCN(CCOc2cccc(Cl)c2)CC1`, the entry is “inactive”; as for `CCCCC#Cc1ccccc1CC(=O)Nc1ccccc1`, 2.51 µM (active).
On the same count and under the same terms, to `C[C@@H](Cc1ccccc1)Nc1ncnc2c1ncn2[C@@H]1O[C@@H](CO)[C@H](O)[C@@H]1O` belongs “inactive”; to `COc1ccccc1CCn1c(=O)c(-c2ccc(Cl)cc2)nc2cncnc21`, 3.98 µM (active).
Turning to `O=C(Nc1ccc(S(=O)(=O)N2CCOCC2)cc1)c1ccc(CN2CCc3ccccc3C2)cc1`, the AC50 was 8.91 µM (active).
On the same count and under the same terms, to `O=[N+]([O-])c1cc(F)c(N2CCOCC2)cc1N1CCCCC1` belongs 7.08 µM (active); to `C[N+](C)(C)CCOC(N)=O`, “inactive”.
On the same count and under the same terms, as for `COC(=O)C1=C(C)N=C2SC(C)C(=O)N2C1/C=C/c1ccccc1` (stereo unspecified), the figure is 4.47 µM (active); as for `CC(NC(=O)CN1CCCC1)C12CC3CC(CC(C3)C1)C2` (stereo unspecified), “inactive”.
Same read-out and setting: as for `CCN(CCCc1ccccc1)CCCc1ccccc1`, the entry is “inactive”.
For `C[C@@H]1[C@H]2CC[C@@H]3[C@@H]4CC=C5C[C@@H](N(C)C)CC[C@]5(C)[C@@H]4CC[C@@]32CN1C`, the AC50 result was “inactive”.
For the compound `C/C(CCN1CCc2nc(-c3ccccc3)c(-c3ccccc3)cc2C1)=N\OC[C@@H](O)[C@@H]1O[C@@H]2OC(C)(C)O[C@@H]2[C@H]1O`, the activity, negative = inhibition is -8.77% [at 11.4 µM].
For the compound `c1csc(CNCCCN2CCOCC2)c1`, the AC50 entry was “inactive”.
As to `N#Cc1cccc(-c2cc(NCc3ccccc3)ncn2)c1`, the activity, negative = inhibition was 10.6% [at 2.29 µM].
As to `Cc1ccc(-c2ccc(/C=N/NC(=S)Nc3ccccc3)o2)cc1[N+](=O)[O-]`, the AC50 was 3.98 µM (active).
On the same count and under the same terms, as for `Clc1ccc2oc(-c3cccnc3)nc2c1`, the entry is “inactive”; as for `Cc1nn(C(=O)c2ccco2)c(C)c1Sc1ccc(Br)cc1`, 3.98 µM (active); as for `CC1(C)Cc2ccccc2C(NNC(=O)c2ccncc2)=N1`, “inactive”.
Still for that read-out and setting: to `COC(=O)[C@@]1(Cc2ccc(F)cc2)[C@H]2c3cc(C(=O)N(C)C)n(Cc4ccc(C)o4)c3C[C@H]2CN1C(=O)c1ccccc1` belongs 10 µM (active); to `CCCCSc1nc(C)cc(NC(=S)Nc2ccc(OC)cc2)n1`, “inactive”.
In the case of `COc1ncc2ncc(=O)n(Cc3ccc(F)cc3)c2n1`, the AC50 result was “inactive”.
Same read-out and setting: as for `Cc1c(N(C)C)c(=O)n(-c2ccccc2)n1C`, the entry is “inactive”.
Regarding `O=C(O)CC12C[C@H]3C[C@@H](CC(O)(C3)C1)C2`, the activity, negative = inhibition was -4.71% [at 11.4 µM].
For the compound `O=C(O)/C=C\C(=O)Nc1ncn[nH]1`, the activity, negative = inhibition is -8.21% [at 11.4 µM].
With `Cc1cc(OCCNCCO)cc(C)c1Cl`, the AC50 entry was “inactive”.
The same measure, in the same setting: as for `CC(=O)Nc1ccc(N2CCCCC2)cc1`, the entry is “inactive”.
The same measure, in the same setting: to `c1ccc2c(c1)oc1c(NCCCn3ccnc3)ncnc12` belongs 0.447 µM (active).
On the same count and under the same terms, to `CS(=O)(=O)N1CCC2(CCCN(C(c3ccccc3)c3ccccc3)C2)CC1` belongs 12.6 µM (active); to `O=c1[nH][nH]c(C(F)(F)F)c1C=Nc1ccccc1Cl`, “inactive”.
For `CC1CN(C(=O)CN2C(=O)NC3(CCCCCC3)C2=O)CC(C)O1` (stereo unspecified), the AC50 entry was “inactive”.
Same read-out and setting: to `Cc1ccc(C(=O)Nc2cc3c(oc2=O)CCCC3=O)cc1` belongs “inactive”; to `CCc1cccc(C)c1NC(=O)CSc1nc2ccc(N3C(=O)c4ccccc4C3=O)cc2s1`, 3.55 µM (active); to `CN1CCc2cc(Cl)c(O)cc2[C@H](c2ccccc2)C1`, “inactive”.
Turning to `c1ccc2c(N3CCNCC3)nc(-c3ccc4c(c3)OCO4)nc2c1`, the activity, negative = inhibition is 12.6% [at 2.29 µM].
With `CN(C)CCCN1c2ccc(O)cc2Sc2ccc(Cl)cc21`, the activity, negative = inhibition was -1.91% [at 11.4 µM].
Still for that read-out and setting: to `c1ccc([C@H](CCN2CCCC2)c2ccccn2)cc1` belongs 10.4% [at 11.4 µM]; to `CN(C)C(=O)c1ccc(-c2nc(Nc3ccc(F)cc3)c3ccccc3n2)cc1`, -11.1% [at 2.29 µM].
As for `COc1ccc(NC(=O)N2CCCC3(CCN(C(=O)c4csnn4)CC3)C2)cc1`, the AC50 entry is “inactive”.
Take `COC(=O)c1c(NC(C)=O)sc(Cc2ccccc2)c1C`: the AC50 is 10 µM (active).
Still for that read-out and setting: to `CC(C)SC(=N)N` belongs “inactive”.
As to `COc1ccc(C2CC(=O)CC(=O)C2n2cncn2)cc1` (stereo unspecified), the AC50 entry was “inactive”.
The same measure, in the same setting: to `CCN1CCC[C@H]1CNC(=O)c1c(OC)ccc(Br)c1OC` belongs “inactive”; to `CN1CCN(c2ncc3nc(-c4ccc(Cl)cc4)c(=O)n(Cc4ccc(F)cc4)c3n2)CC1`, “inactive”; to `CCOCCCN1CC(C(=O)NCCc2ccc(C)cc2)CC1=O` (stereo unspecified), 8.91 µM (active).
Same read-out and setting: to `COc1ncc2nc(-c3cc(F)cc(F)c3)c(=O)n(C[C@H]3CCCO3)c2n1` belongs “inactive”.
The same measure, in the same setting: to `COc1cc(C=O)ccc1OCCOCCOc1ccccc1Cl` belongs 12.6 µM (active); to `O=C1Oc2ccccc2C(=O)/C1=C\N1C(=O)N/C(=C\c2ccccc2O)C1=O`, 1 µM (active).
In the case of `O=C(CN(Cc1ccccc1)S(=O)(=O)c1ccc2c(c1)OCCO2)N/N=C/c1ccc(F)cc1`, the AC50 was 14.1 µM (active).
The same measure, in the same setting: to `FC(F)(F)c1cc(-c2ccco2)nc(NCCc2ccccc2)n1` belongs 1.41 µM (active).
Consider `COc1ccc(OC)c2[nH]c(=O)c(CCNC(=O)c3ccc(S(=O)(=O)N4CCCC4)cc3)cc12`, for which the AC50 was 11.2 µM (active).
In the case of `CC(C)(C)c1cc2c(O)c(c1)Cc1cc(C(C)(C)C)cc(c1O)Cc1cc(C(C)(C)C)cc(c1O)Cc1cc(C(C)(C)C)cc(c1O)Cc1cc(C(C)(C)C)cc(c1O)Cc1cc(C(C)(C)C)cc(c1O)Cc1cc(C(C)(C)C)cc(c1O)Cc1cc(C(C)(C)C)cc(c1O)C2`, the activity, negative = inhibition is -3.37% [at 11.4 µM].
Turning to `COc1ccc2c(c1)C(c1ccc([N+](=O)[O-])cc1)=NNC(c1ccco1)=N2`, the AC50 was 14.1 µM (active).
`CCCC(=O)Nc1cc(-c2cn3cccnc3n2)ccc1OC`: the AC50 result is “inactive”.
The same measure, in the same setting: to `C[C@@H](CCCCC(=O)Nc1ccc(C(F)(F)F)cc1)NCCc1cnc[nH]1` belongs 7.94 µM (active).
With `CN(C)C(=O)c1ccc(-c2nc(NCc3cccs3)c3ccccc3n2)cc1`, the activity, negative = inhibition is -26.2% [at 2.29 µM].
Regarding `O=C(c1cnccn1)N1CCC2(CCCN(C(c3ccccc3)c3ccccc3)C2)CC1`, the AC50 was 12.6 µM (active).
Regarding `CN(Cc1ccco1)c1cc(-c2ccccc2Cl)ncn1`, the activity, negative = inhibition was -2.34% [at 2.29 µM].
The same measure, in the same setting: to `CC(C)(CO[C@H]1C[C@H]2CC[C@@]1(C)C2(C)C)[N+](=O)[O-]` belongs -3.36% [at 11.4 µM].
For the compound `COc1ccc(CNc2ccnc(-c3ccccc3CN(C)C)n2)c(OC)c1`, the activity, negative = inhibition was 10.2% [at 2.29 µM].
For the compound `N/C(=N\O)c1cn([C@@H]2O[C@@H](CO)[C@H](O)[C@@H]2O)c2ncnc(NO)c12`, the activity, negative = inhibition was -5.39% [at 11.4 µM].
Take `CC(C)(C)NC(=O)COC(=O)c1cncc(Br)c1`: the AC50 result was “inactive”.
For the compound `CCN(CC)C(=O)CSc1nnc(CNc2ccc(F)cc2)o1`, the AC50 result was “inactive”.
As to `O=C(N/C(=C/c1ccc(Br)cc1)c1nc2ccccc2[nH]1)c1ccco1`, the AC50 result was “inactive”.
Take `COc1ccc(CNc2ccnc(-c3ccc(C(=O)N(C)C)cc3)n2)c(OC)c1`: the activity, negative = inhibition is -2.88% [at 2.29 µM].
In the case of `O=C(c1cccc(F)c1)N1CCC[C@@]2(CCN(C(c3ccccc3)c3ccccc3)C2)C1`, the AC50 entry is “inactive”.
With `Cc1cccc(CSCCNC(=O)c2ccc(N(C)S(=O)(=O)c3ccccc3)cc2)c1`, the AC50 was 0.562 µM (active).
On the same count and under the same terms, to `CCC/C=C(\CCC)C(NS(=O)(=O)c1ccc(C(F)(F)F)cc1)c1ccc(C(=O)OC)cc1` (stereo unspecified) belongs 3.16 µM (active); to `COc1nc(C)nc(Cl)c1NC1=NCCN1`, “inactive”.
The same measure, in the same setting: to `O=C(c1ccc(S(=O)(=O)N2CCCCCC2)cc1)N1CCC(CN2C(=O)c3cccc4cccc(c34)C2=O)CC1` belongs “inactive”; to `O=C1C2C3c4ccccc4C(c4ccccc43)C2C(=O)N1c1nc(-c2ccccc2)cs1` (stereo unspecified), 0.891 µM (active).
On the same count and under the same terms, to `Cc1ccc(OCC(=O)NNC(=O)CCC(=O)NCc2ccccc2)cc1` belongs “inactive”; to `c1ccc2c3c([nH]c2c1)[C@@H]1[C@H]2CC[C@H]([C@H]4CCCN[C@H]42)N1CC3`, “inactive”; to `Cn1c(SC2CCCCC2=O)nnc1-c1ccncc1` (stereo unspecified), “inactive”.
Turning to `NS(=O)(=O)c1cc(C(=O)O)cc(N2CCCC2)c1Oc1ccccc1`, the AC50 entry was “inactive”.
In the case of `CC(C)=CC(=O)Nc1nnc(C(C)C)s1`, the AC50 was 10 µM (active).
As to `CC[N+](C)(CC)CCN1C(=O)c2ccccc2S1(=O)=O`, the activity, negative = inhibition is -0.798% [at 11.4 µM].
Take `CN(C)Cc1cc(Cl)c(O)c(CN(C)C)c1`: the activity, negative = inhibition was -9.61% [at 11.4 µM].
For `CCCC[C@@H]1C[C@H]1C(NC(=O)c1cccs1)c1ccccc1C(F)(F)F` (stereo partly specified), the AC50 was 1 µM (active).
The same measure, in the same setting: as for `Cc1noc(C)c1COc1ccc(C(=O)NCC2CCCO2)cc1` (stereo unspecified), the entry is “inactive”; as for `CCOc1ccc(N(C(=O)/C=C/C(=O)Nc2cc(C)on2)C(C(=O)NC2CCCC2)c2ccccc2C)cc1` (stereo unspecified), 3.16 µM (active); as for `COc1ccc(NC(=O)N2CC[C@@]3(CCCN(C(C)=O)C3)C2)cc1`, “inactive”.
Still for that read-out and setting: as for `COc1ccccc1CCn1c(=O)c(-c2ccc(F)c(F)c2)nc2cncnc21`, the figure is 6.31 µM (active); as for `CCN=C(Nc1ccc(Cl)cc1)c1cccnc1`, “inactive”; as for `Cc1cccn2c(=O)c3cc(C(=O)N4COCC4(C)C)n(C)c3nc12`, “inactive”.
With `Cc1cc(C)c(NC(=O)C(C)Sc2nnc(-c3ccco3)n2-c2ccccc2)c(C)c1` (stereo unspecified), the AC50 was 10 µM (active).
On the same count and under the same terms, as for `CC(C(=O)Nc1cccnc1)N1C(=O)C2C3C=CC(C3)C2C1=O` (stereo unspecified), the entry is “inactive”; as for `O=C(NCCc1ccccc1)C(=O)NN=C1CCCC1`, “inactive”; as for `Cc1ccc(N=C/C(C(=O)C(F)(F)F)=C(\O)c2cccs2)cc1`, 3.55 µM (active).
